Records with an inconclusive call do not appear. Entries that show only a call come without a potency. Unmarked numbers belong to inactive results. The source made the active and inactive calls. Unless noted, the call rests on the fitted dose curve; in most records, active means well fitted curve in the direction sought with a large enough effect in the repeat runs; inconclusive means weak or mixed curves; inactive means no such curve, though single readings can be large; an effect the other way counts as inactive or inconclusive.
How the values were obtained:
[1] = qHTS assay to identify small molecule antagonists of the estrogen related receptor (ERR) signaling pathway from Tox21 library - cell viability counter screen (AID 1224834); further: nearly all actives have a fitted effect of over 30% in size; further: potency means the concentration at half of the fitted maximal effect
Procedure, shortened: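 Seeded ERR cells were rested 6 h at 37 C/5% CO2 before compounds, positive and negative controls or DMSO were added. Incubation continued for 17.5 h, and viability was then quantified by CellTiter-Fluor fluorescence.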

[2] = qHTS assay to identify small molecule agonists of the constitutive androstane receptor (CAR) signaling pathway - cell viability counter screen (AID 1224836); further: series mostly up to about 92 µM; nearly all actives have a fitted effect of over 45% in size
Procedure, shortened: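 Double-stable HepG2 hepatoma cells (hCAR plus CYP2B6-2.2kb) are treated for 23 h at 37 C with test compounds in 15-point concentration series. PK11195 at 0.75 uM final is co-added. Cell viability is quantified by CellTiter-Fluor.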

[3] = qHTS assay to identify small molecule antagonists of the constitutive androstane receptor (CAR) signaling pathway - cell viability counter screen (AID 1224837); further: series mostly up to about 92 µM; nearly all actives have a fitted effect of over 45% in size
Procedure, shortened: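 To flag cytotoxic false antagonists, HepG2 hCAR/CYP2B6-2.2kb cells were treated 23 hr with 15-concentration compound series and 50 nM CITCO at 37 C/5% CO2; CellTiter-Fluor fluorescence was the measured end point.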

[4] = molecular target: Nuclear receptor subfamily 1 group I member 3 (Homo sapiens) (UniProt Q14994); assay: qHTS assay to identify small molecule antagonists of the constitutive androstane receptor (CAR) signaling pathway (AID 1224838);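 further: HepG2 cells stably expressing hCAR with CYP2B6 luciferase reporter stimulated by CITCO; nearly all actives have a fitted effect of over 40% in size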
Sequence of Nuclear receptor subfamily 1 group I member 3 (Homo sapiens) (Q14994 whole entry, looked up): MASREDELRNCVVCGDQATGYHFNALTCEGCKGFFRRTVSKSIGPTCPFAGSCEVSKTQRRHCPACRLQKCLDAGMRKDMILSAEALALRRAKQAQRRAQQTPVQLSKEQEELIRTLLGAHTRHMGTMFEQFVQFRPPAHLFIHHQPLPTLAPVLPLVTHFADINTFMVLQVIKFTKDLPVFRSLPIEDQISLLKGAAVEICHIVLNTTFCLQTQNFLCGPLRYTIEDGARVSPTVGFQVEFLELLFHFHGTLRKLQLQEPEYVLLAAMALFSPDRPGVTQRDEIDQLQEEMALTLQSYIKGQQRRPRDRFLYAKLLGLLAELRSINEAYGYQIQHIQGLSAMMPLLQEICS
Procedure, shortened: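 Human hepatoma HepG2 cells expressing hCAR and a CYP2B6 promoter (2.2 kb) luciferase construct; compound titration (15 points) with 50 nM CITCO final, 24 h at 37 C/5% CO2; luminescence via ONE-Glo after 30 min at room temperature.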

[5] = molecular target: Nuclear receptor subfamily 1 group I member 3 (Homo sapiens) (UniProt Q14994); assay: qHTS assay to identify small molecule agonists of the constitutive androstane receptor (CAR) signaling pathway (AID 1224839); further: nearly all actives have a fitted effect of over 15% in size; further: potency means the concentration at half of the fitted maximal effect;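 on activation: HepG2 cells stably carrying human CAR and a CYP2B6 luciferase reporter; series mostly up to about 92 µM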
Procedure, shortened: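 Readout: firefly luciferase luminescence via ONE-Glo. System: HepG2 double-stable for hCAR and CYP2B6-2.2kb. Conditions: 15-point compound titration, PK11195 at 0.75 uM final, 24 h incubation.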

[6] = qHTS assay to identify small molecule antagonists of the estrogen related receptor signaling pathway with the pleiotropic PPARgamma coactivator (PGC) from Tox21 10K library - cell viability counter screen (AID 1224840; active means well fitted cell-killing curve with a large enough effect in the repeat runs, not every such curve was filed as active; further: nearly all actives have a fitted effect of over 40% in size; further: potency means the concentration at half of the fitted maximal effect)
Procedure, shortened: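 Seeded PGC/ERR cells (2,000/well, 6 h, 37 C/5% CO2) get compound by pin tool; 17.5 h incubation at 37 C; CellTiter-Fluor added, 30 min, fluorescence measured.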

[7] = qHTS assay to identify small molecule antagonists of the estrogen related receptor signaling pathway with the pleiotropic PPARgamma coactivator (PGC) from Tox21 10K library (AID 1224841; call rule not given here; further: actives are mostly falling curves and most rising ones were filed inactive; nearly all actives have a fitted effect of over 50% in size; further: potency means the concentration at half of the fitted maximal effect; on activity, negative = inhibition: series mostly up to about 92 µM)
Procedure, shortened: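 Test chemicals dissolved in DMSO were applied to pre-incubated (6 h) PGC/ERR cells at 2,000 cells/well for an 18 h, 37 C treatment; reporter luminescence was then read using One-Glo.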

[8] = qHTS assay to identify small molecule agonists of the estrogen related receptor signaling pathway with the pleiotropic PPARgamma coactivator (PGC) from Tox21 10K library (AID 1224842); further: nearly all actives have a fitted effect of over 15% in size
Procedure, shortened: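 PGC/ERR reporter cell line, 2,000 cells per well, incubated 6 h at 37 C before 23 nL compound in DMSO was added. After 18 h at 37 C, One-Glo luminescence read following 30 min at room temperature.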

[9] = molecular target: Thyrotropin receptor (Homo sapiens) (UniProt P16473); assay: qHTS assay to identify small molecule agonists of the thyroid stimulating hormone receptor (TSHR) signaling pathway (AID 1224843; calls by dose curve; further: nearly all actives have a fitted effect of over 45% in size)
Sequence of Thyrotropin receptor (Homo sapiens) (P16473 whole entry, looked up): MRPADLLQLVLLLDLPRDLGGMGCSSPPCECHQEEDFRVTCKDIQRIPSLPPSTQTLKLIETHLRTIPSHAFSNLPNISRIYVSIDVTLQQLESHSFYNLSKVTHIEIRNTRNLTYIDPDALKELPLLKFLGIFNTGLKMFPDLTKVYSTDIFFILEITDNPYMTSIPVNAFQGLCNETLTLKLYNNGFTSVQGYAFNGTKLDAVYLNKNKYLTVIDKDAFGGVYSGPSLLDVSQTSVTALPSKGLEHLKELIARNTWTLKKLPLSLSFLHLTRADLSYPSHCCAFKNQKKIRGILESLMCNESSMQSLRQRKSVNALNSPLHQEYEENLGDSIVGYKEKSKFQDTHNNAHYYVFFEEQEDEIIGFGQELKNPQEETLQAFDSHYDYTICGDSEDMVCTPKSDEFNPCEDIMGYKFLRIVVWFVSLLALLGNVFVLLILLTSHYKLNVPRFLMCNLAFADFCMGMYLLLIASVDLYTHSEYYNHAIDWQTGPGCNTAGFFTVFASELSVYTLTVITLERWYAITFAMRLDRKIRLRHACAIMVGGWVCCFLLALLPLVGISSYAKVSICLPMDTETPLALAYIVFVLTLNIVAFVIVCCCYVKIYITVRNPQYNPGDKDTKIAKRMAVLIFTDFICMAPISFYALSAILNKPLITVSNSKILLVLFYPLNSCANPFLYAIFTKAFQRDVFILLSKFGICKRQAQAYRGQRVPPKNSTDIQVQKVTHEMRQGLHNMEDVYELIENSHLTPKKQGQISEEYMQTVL
Procedure, shortened: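 Agonist-mode screen: TSHR HEK293 cells received test chemicals for half an hour at room temperature, then HTRF cAMP detection reagents for one hour prior to fluorescence measurement. Each chemical ran as a 15-concentration series, triplicated.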

[10] = molecular target: Luciferin 4-monooxygenase (Photinus pyralis) (UniProt P08659); assay: qHTS assay to identify small molecule inhibitors of firefly luciferase (AID 1224835); further: series mostly up to about 120 µM; nearly all actives have a fitted effect of over 25% in size
Sequence of Luciferin 4-monooxygenase (Photinus pyralis) (P08659 whole entry, looked up): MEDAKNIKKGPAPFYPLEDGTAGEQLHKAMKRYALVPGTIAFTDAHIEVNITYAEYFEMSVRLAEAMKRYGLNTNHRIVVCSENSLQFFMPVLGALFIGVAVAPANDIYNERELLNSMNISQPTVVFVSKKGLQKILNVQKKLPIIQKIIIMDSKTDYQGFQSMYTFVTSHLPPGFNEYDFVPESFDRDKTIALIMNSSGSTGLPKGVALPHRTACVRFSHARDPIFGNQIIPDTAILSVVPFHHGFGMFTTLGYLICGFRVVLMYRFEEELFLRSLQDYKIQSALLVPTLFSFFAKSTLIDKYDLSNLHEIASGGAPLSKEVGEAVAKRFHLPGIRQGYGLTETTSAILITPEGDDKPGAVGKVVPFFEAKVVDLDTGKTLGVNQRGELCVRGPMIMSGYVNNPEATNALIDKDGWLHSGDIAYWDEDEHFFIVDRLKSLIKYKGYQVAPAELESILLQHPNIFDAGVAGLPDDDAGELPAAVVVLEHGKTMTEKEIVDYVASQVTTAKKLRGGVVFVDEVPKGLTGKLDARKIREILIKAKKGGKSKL
Procedure, shortened: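 Biochemical qHTS: compounds run as interplate titrations against purified firefly enzyme, with D-luciferin and ATP each at its KM concentration. Light output recorded by CCD imaging.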

Q: Which results are given for `CCCCCCOC(=O)NC(=N)c1ccc(NCc2nc3cc(C(=O)N(CCC(=O)OCC)c4ccccn4)ccc3n2C)cc1`?
A: Potency [1]: 29.8 µM (active); Potency [2]: inactive; Potency [3]: inactive; Potency [4]: inactive; Potency [5]: inactive; Potency [6]: 29.8 µM (active); Potency [7]: 16.8 µM (active); Potency [8]: inactive; Potency [9]: inactive

Q: For `Cc1cc(N)c2cc(NC(=O)Nc3ccc4nc(C)cc(N)c4c3)ccc2n1`, which Potency [1] is on record?
A: inactive

Q: And the Potency [2]?
A: inactive

Q: What about the Potency [3] of the same compound?
A: inactive

Q: What about the Potency [4] of the same compound?
A: inactive

Q: And the Potency [5]?
A: inactive

Q: What about the Potency [6] of the same compound?
A: inactive

Q: Which Potency [1] does the source give for `O=S(c1cc(Cl)cc(Cl)c1O)c1cc(Cl)cc(Cl)c1O` here?
A: inactive

Q: And the Potency [2]?
A: inactive

Q: And the Potency [5]?
A: inactive

Q: What about the Potency [7] of the same compound?
A: inactive

Q: And the Potency [8]?
A: inactive

Q: With `CC(=O)[O][Al]` as the compound, how does the Potency [1] read?
A: inactive

Q: What about the Potency [3] of the same compound?
A: inactive

Q: And the Potency [6]?
A: inactive

Q: And the Potency [7]?
A: inactive

Q: What about the Potency [8] of the same compound?
A: inactive

Q: For `Cc1oc(-c2ccccc2)nc1CCOc1cccc2c1ccn2CCC(=O)O`, which Potency [1] is on record?
A: 30.6 µM (active)

Q: And the Potency [2]?
A: inactive

Q: And the Potency [4]?
A: inactive

Q: And the Potency [5]?
A: inactive

Q: And the Potency [6]?
A: inactive

Q: And the Potency [9]?
A: inactive

Q: With `CCCCC(CC)COC(=O)COc1ccc(Cl)cc1Cl` (stereo unspecified) as the compound, how does the Potency [1] read?
A: inactive

Q: And the Potency [2]?
A: inactive

Q: What about the Potency [3] of the same compound?
A: inactive

Q: Which Potency [1] does the source give for `O=[N+]([O-])c1cccc(S(=O)(=O)O)c1` here?
A: 43.9 µM (active)

Q: What about the Potency [10] of the same compound?
A: inactive

Q: And the Potency [5]?
A: inactive

Q: What about the Potency [7] of the same compound?
A: 55.3 µM (active)

Q: And the Potency [8]?
A: inactive

Q: Which viability change, negative = cytotoxic [1] does the source give for `CN(C)c1ccc(/C=C/c2ccc([N+](=O)[O-])cc2)cc1` here?
A: 1.01% [at 8.39 µM]

Q: And the viability change, negative = cytotoxic [2]?
A: 5.96% [at 8.39 µM]

Q: What about the activity change, negative = cytotoxicity [3] of the same compound?
A: 11.7% [at 8.39 µM]

Q: What about the activity, negative = inhibition [4] of the same compound?
A: 47.3% [at 8.39 µM]

Q: What about the Potency [5] of the same compound?
A: 0.872 µM (active)

Q: And the activation [9]?
A: -1.26% [at 8.39 µM]

Q: What does the source list for `COc1cc(Cl)ccc1Oc1ccc(Cl)cc1Cl`?
A: Potency [1]: inactive; Potency [2]: inactive; Potency [3]: inactive; Potency [5]: 29.8 µM (active); Potency [6]: inactive; Potency [7]: inactive; Potency [9]: inactive

Q: Which Potency [1] does the source give for `CCCCCCc1ccc(-c2ccc(C#N)cc2)cc1` here?
A: inactive

Q: What about the Potency [2] of the same compound?
A: inactive

Q: What about the Potency [3] of the same compound?
A: inactive

Q: What about the Potency [7] of the same compound?
A: inactive

Q: What about the Potency [8] of the same compound?
A: inactive

Q: What about the Potency [9] of the same compound?
A: inactive

Q: Which Potency [1] does the source give for `Cc1cccc(Nc2ccccc2)c1` here?
A: inactive

Q: What about the Potency [2] of the same compound?
A: inactive

Q: And the Potency [4]?
A: inactive

Q: Which results are given for `CC(C)C[C@H]1C(=O)N2CCC[C@H]2[C@]2(O)O[C@](NC(=O)[C@@H]3C=C4c5cccc6[nH]c(Br)c(c56)C[C@H]4N(C)C3)(C(C)C)C(=O)N12`?
A: Potency [1]: 18.4 µM (active); Potency [10]: inactive; Potency [4]: inactive; Potency [7]: 16.4 µM (active); Potency [8]: inactive; Potency [9]: inactive

Q: For `O=S(=O)(Oc1ccc(Cl)cc1)c1ccccc1`, which Potency [1] is on record?
A: inactive

Q: And the Potency [2]?
A: inactive

Q: What about the Potency [3] of the same compound?
A: inactive

Q: And the Potency [6]?
A: inactive

Q: What about the Potency [7] of the same compound?
A: inactive

Q: What about the Potency [8] of the same compound?
A: inactive

Q: And the Potency [9]?
A: inactive

Q: Which Potency [1] does the source give for `O=[N+]([O-])c1ccc2[nH]ncc2c1` here?
A: inactive

Q: And the Potency [10]?
A: inactive

Q: What about the Potency [6] of the same compound?
A: inactive

Q: What does the source list for `CCO[C@H](Cc1ccc(OCCc2ccc(OS(C)(=O)=O)cc2)cc1)C(=O)O`?
A: Potency [1]: inactive; Potency [2]: inactive; Potency [3]: inactive; Potency [4]: inactive; Potency [5]: inactive; Potency [6]: inactive

Q: With `OC(CN1CCC(Cc2ccc(F)cc2)CC1)c1ccc(Cl)cc1` (stereo unspecified) as the compound, how does the Potency [1] read?
A: inactive

Q: What about the Potency [10] of the same compound?
A: inactive

Q: And the Potency [5]?
A: inactive

Reference: PubChem BioAssay (Tox21)
